High-throughput results deposited in PubChem by National Center for Advancing Translational Sciences (NCATS).
nsP2pro inh – blocks chikungunya virus nsP2 protease peptide cleavage; Q8JUX6; FRET peptide cleavage, nsP2pro, fluorescence 1 h; Potency, µM (titrated, usually from 24.9 µM), for inactives: at the top dose activity change, negative = inhibition, most hits filed as inhibitors; hit rate 1.1% among 31,000; AID 1964107; note: nearly all actives have a fitted effect of over 60% in size
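Purified recombinant nsP2pro (150 nM final) in 10 mM Tris-HCl pH 8.0 with 0.01% Tween 20 was preincubated 15 min at room temperature with compound (7 concentrations, up to 25 uM). FRET peptide 2 substrate (2.5 uM final) was then added; fluorescence was read after 1 h.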
CHIKV nsP2 cell – cell-based CHIKV nsP2 protease inhibition, secondary; shares compounds with nsP2pro inh; cell-based CHIKV nsP2 protease reporter assay; Potency, µM (titrated, usually from 51.1 µM), inactives show top-dose activity change, negative = inhibition, actives largely listed as inhibitors; hit rate 10% among 450; AID 1964100; note: nearly all actives have a fitted effect of over 70% in size
CHIKV NSP2 FL – full-length CHIKV NSP2 protease inhibition, selectivity; Full-length CHIKV NSP2 protease enzymatic counterscreen; shares compounds with nsP2pro inh; Potency, µM (titrated, usually from 50.7 µM), for the others: at the highest dose activity change, negative = inhibition, actives largely listed as inhibitors; hit rate 39% among 410; AID 1964101; note: nearly all actives have a fitted effect of over 65% in size
Furin counter – human furin inhibition, counterscreen for nsP2pro inhibitors; Potency, µM (doses to about 50.6 µM), for inactives: at the top dose activity change, negative = inhibition, actives largely listed as inhibitors; shares compounds with nsP2pro inh; hit rate 6% among 410; Recombinant human furin enzymatic counterscreen, fluorogenic substrate
nsP2 NS23 pep – selectivity test for CHIKV nsP2 protease inhibitors: endogenous NS2/3 peptide; shares compounds with nsP2pro inh; Purified CHIKV nsP2 protease, endogenous NS2/3 peptide cleavage; Potency, µM (doses to about 51 µM), for inactives: at the highest dose activity change, negative = inhibition, most hits filed as inhibitors; hit rate 34% among 410; note: nearly all actives have a fitted effect of over 55% in size
Papain cs – papain protease inhibition, counterscreen for nsP2pro inhibitors; Potency, µM (top dose mostly 51 µM), without a hit: at the top dose activity change, negative = inhibition, hits mostly inhibitors; purified papain protease activity, enzymatic inhibition; hit rate 5% among 410; shares compounds with nsP2pro inh
nsP2pro confirm – confirmation of CHIKV nsP2 protease inhibitors. shares compounds with nsP2pro inh. CHIKV nsP2 protease enzymatic activity, qHTS. Potency, µM (highest dose often 25.5 µM), for the others: at the highest dose activity change, negative = inhibition, usual class: inhibitors. hit rate 43% among 410. AID 1964105; note: nearly all actives have a fitted effect of over 75% in size
HCV NS3 counter – inhibits HCV NS3/4A protease in an nsP2pro selectivity counterscreen; shares compounds with nsP2pro inh; HCV NS3/4A protease biochemical counterscreen; Potency, µM (titrated, usually from 50.9 µM), hits mostly inhibitors; hit rate 20% among 410; AID 1964106; note: nearly all actives have a fitted effect of over 55% in size
Starred values were filed as active, the others as inactive; i = inactive; ? = inconclusive; ! = not active in a repeat; [ ] = remark or other dose. The sample as a whole holds a higher share of hits than the screen did. Calls come from the whole dose curve. % is set by controls: 0 for no effect and ±100 for the full control effect; potency is the fitted concentration of half-maximal effect.

SMILES | nsP2pro inh | others
CCc1nn(CCO)c(CC)c1Oc1cc(C#N)cc(C#N)c1 | -0.4%
O=C(Nc1ncc(Cc2ccc(C(F)(F)F)cc2)s1)c1cccc(-c2ccccc2)c1 | -4.8%
COc1ccc(C(=O)NCC(c2ccco2)S(=O)(=O)c2cccs2)cc1OC (stereo unspecified) | -17.5%
c1cncc(CN2CCn3c(nnc3C3CCCNC3)C2)c1 (stereo unspecified) | ? | CHIKV nsP2 cell=6.8%
CN1C(=O)[C@]23C[C@H]4C(C)(C)[C@]5(CNc6c5ccc5c6OC=CC(C)(C)O5)C[C@@]41CN2CC[C@@]3(C)O | 21.4%
CC1=C(C(=O)O)N2C(=O)[C@@H](NC(=O)[C@H](N)C3=CCC=CC3)[C@@H]2SC1 | -22.7%
COc1ccc(CCNC(=O)CCn2c(=O)c3ccccc3n(CC(=O)Nc3cc(Cl)ccc3C)c2=O)cc1OC | -11.0%
O=C(Nc1ccc(N2CCC(c3ccccc3)C2)c(C(=O)O)c1)c1ccc(Cl)cc1 (stereo unspecified) | 3.55µM* | CHIKV nsP2 cell=29.6%;CHIKV NSP2 FL=3.66µM*;Furin counter=?;nsP2 NS23 pep=11.6µM*;Papain cs=8.7%;nsP2pro confirm=7.11µM*;HCV NS3 counter=3.66µM*
Cc1cnc(-c2ccccc2C(C)C)nc1NCc1ccc(C(N)=O)cc1 | -4.8%
COC(=O)C1=C(C)NC(C)=C(C(=O)OC(C)C)C1c1cccc2nonc12 (stereo unspecified) | -2.4%
CCOc1ccc(CCNC(=O)c2cc3ncccc3n2Cc2cccc(C)n2)cc1OCC | i
Cc1oc2c(c1C(=O)N1CCOCC1)CN(Cc1cccnc1)CC2 | -11.3%
CCN1CCN(c2ncc3c(n2)CCN(Cc2ccc(C)s2)C3)CC1 | 21.2%
CC(=O)N1CCN(C(=O)c2cc(-c3ccc(F)cc3)c3nncn3n2)CC1 | -5.7%
O=C(/C=C/c1cccnc1)NCCCCC1CCN(C(=O)c2ccccc2)CC1 | ? | CHIKV nsP2 cell=-27.6%;CHIKV NSP2 FL=17.6%;Furin counter=12.3%;nsP2 NS23 pep=i;Papain cs=-8.4%;nsP2pro confirm=22.5%;HCV NS3 counter=i
O=C(O)c1ccccc1Nc1cc(Cl)ccc1C(=O)O | -16.7%[10 µM]
C=C1C(=O)O[C@@H]2CC(C)=C([C@@H](C)CCCO)[C@@H](OC(=O)C(C)C)[C@H]12 | 47.8%
CC1=CC2=C(C)C(=O)[C@](C)(O)[C@H](O)C2=CO1 | ? | CHIKV nsP2 cell=7.6%;CHIKV NSP2 FL=-11.6%;Furin counter=-8.2%;nsP2 NS23 pep=-11.1%;Papain cs=2.4%;nsP2pro confirm=-13.9%;HCV NS3 counter=i
Cc1ccccc1-c1noc(-c2cccnc2NCc2ccco2)n1 | -27.5%
CCc1ccc(CN2CCc3nc(N4CCN(CC)CC4)ncc3C2)cc1 | 23.0%
COC(=O)[C@]1(Cc2ccc(O)c(CC=C(C)C)c2)OC(=O)C(O)=C1c1ccc(O)cc1 | 5.5%[10 µM]
O=C(Nc1ccc(Br)cc1)Nc1nnc(-c2ccncc2)s1 | -7.5%
C=CCNc1oc(-c2cccc3ccccc23)nc1C#N | 3.4%
CC(C)n1c(=O)cc(N[C@@H](C)c2ccccc2)[nH]c1=O | -15.6%
CCCSS/C(CCO)=C(\C)N(C=O)Cc1cnc(C)nc1N | 8.81µM* | CHIKV nsP2 cell=-20.6%;CHIKV NSP2 FL=16.3µM*;Furin counter=-0.6%;nsP2 NS23 pep=?;Papain cs=-5.8%;nsP2pro confirm=7.98µM*;HCV NS3 counter=i
SMILES | nsP2pro inh | others
C=C1C(=O)O[C@@H]2C[C@H](C)C3=CC(=O)[C@H](O)[C@@]3(C)C[C@H]12 | 10.2%
Cc1noc(C2CN(C(=O)c3cc(-c4ccco4)[nH]n3)CC2c2ccccc2)n1 (stereo unspecified) | 10µM* | CHIKV nsP2 cell=7.9%;CHIKV NSP2 FL=8.19µM*;Furin counter=-9.3%;nsP2 NS23 pep=?;Papain cs=-13.4%;nsP2pro confirm=8.96µM*;HCV NS3 counter=?
N#CC1=C2SCN(C3CCCCC3)CN2C(=O)CC1c1ccc(F)cc1 (stereo unspecified) | ? | CHIKV nsP2 cell=?;CHIKV NSP2 FL=-1.7%;Furin counter=-7.2%;nsP2 NS23 pep=1.83µM*;Papain cs=-13.0%;nsP2pro confirm=12.6µM*;HCV NS3 counter=i
Fc1ccc(CN2CCn3c(nnc3-c3ccncc3)C2)cc1 | -4.8%
COc1ccc(NC(=O)c2c(NCc3sccc3C)sc3c2CCCC3)c(OC)c1 | -12.8%
CC1(C)O[C@H]2CC(=O)OC[C@@]23C1=C(O)C(=O)[C@]1(C)C3CC[C@@]2(C)[C@H](c3ccoc3)OC(=O)[C@H]3O[C@]321 (stereo partly specified) | ? | CHIKV nsP2 cell=-0.2%[17.6 µM];CHIKV NSP2 FL=-7.2%[17.3 µM];Furin counter=-2.6%[17.3 µM];nsP2 NS23 pep=i;Papain cs=-13.2%[17.2 µM];nsP2pro confirm=9.6%[8.62 µM];HCV NS3 counter=?
COc1cccc(C2c3c(ncn(-c4cccc(F)c4)c3=N)Oc3ccc4ccccc4c32)c1 (stereo unspecified) | -18.0%
CCCCOc1ccc(C(=O)N2CCN(CCc3ccncc3)CC2)cc1 | ? | CHIKV nsP2 cell=24.2%
CCOC(=O)c1csc(NC(=O)c2ccncc2NS(=O)(=O)c2ccc(C)cc2)n1 | i
Cc1nc(C2CCN(C(=O)Cc3ccccc3)CCN2C(=O)Cc2ccccc2)n[nH]1 (stereo unspecified) | ? | CHIKV nsP2 cell=1.1%;CHIKV NSP2 FL=?;Furin counter=-2.2%;nsP2 NS23 pep=?;Papain cs=-1.8%;nsP2pro confirm=?;HCV NS3 counter=?
CCC=CCC=CCC=CCCCCCCCC(=O)O | -29.9%
COCCNC(=O)C1CC(c2ccccc2)CN(C(=O)NCc2ccccc2)C1 (stereo unspecified) | -2.2%
CCCS(=O)(=O)Nc1ccc2n(c1=O)C[C@H]1C[C@@H]2CN(C(=O)c2ccc(-c3ccccc3)cc2)C1 | ? | CHIKV nsP2 cell=-1.8%;CHIKV NSP2 FL=?;Furin counter=-8.1%;nsP2 NS23 pep=?;Papain cs=-7.9%;nsP2pro confirm=-3.5%;HCV NS3 counter=?
Cc1c(-c2cnccn2)ssc1=S | 4.95µM*! | CHIKV nsP2 cell=?;CHIKV NSP2 FL=13µM*;Furin counter=-13.3%;nsP2 NS23 pep=9.19µM*;Papain cs=-23.3%;nsP2pro confirm=4µM*;HCV NS3 counter=i
CC(=O)O[C@@H]1C[C@@]23C[C@@]24CC[C@H](OC2OC[C@@H](O)[C@H](O)[C@H]2O)C(C)(C)[C@@H]4CC[C@H]3[C@]2(C)CC3OC4(C[C@@H](C)C3[C@@]12C)OCC1(C)OC14 (stereo partly specified) | 6.6%[10 µM]
Cc1nc2ccc(Oc3ccc(F)cc3)cc2c(=O)n1C[C@H]1CCCN(C(C)C)C1 | -13.8%
CC(C)CCNC(=O)[C@H](CC(C)C)NC(=O)[C@H]1O[C@@H]1C(=O)O | -10.1%
CCOC(=O)OCC/C(SC(=O)OCC)=C(\C)N(C=O)Cc1cnc(C)nc1N | 0.0%
Cc1ccnn1CCC(=O)N1CCOC(Cc2ccc(F)cc2)C1 (stereo unspecified) | i
CC1(C)CCC[C@@]2(C)[C@H]1[C@H](O)C=C1COC(=O)[C@@]12O | -13.4%
